Data published in PubChem BioAssay AID1159580 (chemical genetic matrix, 2015).
Hit rate of the full screen: of about 5,500 compounds, about 2,000 (36%) were called active. About 18% were inconclusive and are not listed. Cut-off read from the data, not from the text of the source: active = normalized growth mostly below about 0.91 (no sharp cut-off); inconclusive = no clear call, values can overlap the other calls; inactive = mostly above about 0.92. The list shows a part of the results.

Test: chemical genetic growth profiling, strain panel (AID 1159580);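 note: tested at 20 µM; growth read once vehicle control cultures reached saturation at 30 °C; 1 = growth at the plate median or of vehicle wells; lower values mean less growth of the strain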
Details: S. cerevisiae deletion strains, growth OD
[1] = locus YAL040C, strain CLN3, active compounds read low
[2] = locus YCL061C, strain MRC1 (second series), active compounds read low
[3] = locus YDR150W, strain NUM1, active compounds read low
[4] = locus YDR363W, strain ESC2, active compounds read low
[5] = locus YER002W, strain NOP16, active compounds read low
[6] = locus YMR263W, strain SAP30, active compounds read low
[7] = locus YNL153C, strain GIM3, active compounds read low
[8] = locus YNL175C, strain NOP13, active compounds read low
[9] = locus YNL197C, strain WHI3, active compounds read low
[10] = locus YNL224C, strain SQS1, active compounds read low
[11] = locus YNL322C, strain KRE1, active compounds read low
[12] = locus YOR083W, strain WHI5 (second series), active compounds read low
[13] = locus YPL241C, strain CIN2, active compounds read low

Measured: normalized growth

C/C(O)=C(\C#N)C(=O)Nc1cc(Br)ccc1Br
inactive: locus YAL013W, strain DEP1, active compounds read low 0.98 | [1] 1.01 | [2] 0.99 | [3] 0.989 | [4] 1.05 | [5] 1 | locus YGR078C, strain PAC10, active compounds read low 0.97 | locus YGR229C, strain SMI1, active compounds read low 1.01 | locus YJR075W, strain HOC1, active compounds read low 1.02 | [6] 0.969 | [7] 0.999 | [8] 0.959 | [9] 0.961 | [10] 0.967 | [11] 0.983 | [12] 0.972 | [13] 0.98

O=C(Nc1ccccc1Sc1ccc([N+](=O)[O-])cc1[N+](=O)[O-])C(Cl)(Cl)Cl
inactive: locus YAR019C, strain CDC15, active compounds read low 0.972 | locus YBL105C, strain PKC1, active compounds read low 0.972 | locus YBR135W, strain CKS1, active compounds read low 0.973 | locus YBR136W, strain MEC1, active compounds read low 0.97 | locus YBR160W, strain CDC28, active compounds read low 0.983 | locus YDL017W, strain CDC7, active compounds read low 0.975 | locus YDL028C, strain MPS1, active compounds read low 0.973 | locus YDL101C, strain DUN1, active compounds read low 0.976 | locus YDL108W, strain KIN28, active compounds read low 0.958 | locus YDL132W, strain cdc53, active compounds read low 0.983 | locus YDL214C, strain PRR2, active compounds read low 0.987 | locus YDR052C, strain DBF4, active compounds read low 0.974 | locus YDR054C, strain cdc34, active compounds read low 0.971 | locus YDR226W, strain ADK1, active compounds read low 0.965 | locus YDR477W, strain SNF1, active compounds read low 0.977 | locus YER123W, strain YCK3, active compounds read low 0.986 | locus YER133W, strain GLC7, active compounds read low 0.969 | locus YFL009W, strain cdc4, active compounds read low 0.96 | locus YFL029C, strain CAK1, active compounds read low 0.973 | locus YFR003C, strain YPI1, active compounds read low 0.965 | locus YFR019W, strain FAB1, active compounds read low 0.984 | locus YFR028C, strain CDC14, active compounds read low 0.966 | locus YGR040W, strain KSS1, active compounds read low 0.975 | locus YGR052W, strain FMP48, active compounds read low 1.02 | locus YGR092W, strain DBF2, active compounds read low 0.985 | locus YHR030C, strain SLT2, active compounds read low 1.02 | locus YHR079C, strain IRE1, active compounds read low 0.967 | locus YHR082C, strain KSP1, active compounds read low 1.06 | locus YHR205W, strain SCH9, active compounds read low 0.795 | locus YIL147C, strain SLN1, active compounds read low 0.972 | locus YJL095W, strain BCK1, active compounds read low 1.01 | locus YJL128C, strain PBS2, active compounds read low 0.92 | locus YJL157C, strain FAR1, active compounds read low 0.97 | locus YJR016C, strain ILV3, active compounds read low 0.971 | locus YJR066W, strain TOR1 (second series), active compounds read low 0.967 | locus YJR066W, strain TOR1, active compounds read low 1.1 | locus YKL048C, strain ELM1, active compounds read low 0.976 | locus YKL067W, strain YNK1, active compounds read low 0.982 | locus YKL101W, strain HSL1, active compounds read low 1 | locus YKL193C, strain SDS22, active compounds read low 0.965 | locus YKL203C, strain TOR2, active compounds read low 1.02 | locus YLR113W, strain HOG1, active compounds read low 1.04 | locus YLR133W, strain CKI1, active compounds read low 0.977 | locus YLR403W, strain SFP1, active compounds read low 0.873 | locus YML070W, strain DAK1, active compounds read low 0.998 | locus YMR001C, strain CDC5, active compounds read low 0.975 | locus YMR205C, strain PFK2 (second series), active compounds read low 0.973 | locus YMR277W, strain FCP1, active compounds read low 0.955 | locus YNL006W, strain LST8, active compounds read low 0.991 | locus YNL020C, strain ARK1, active compounds read low 0.994 | locus YNL161W, strain CBK1, active compounds read low 0.968 | locus YNL183C, strain NPR1, active compounds read low 1.1 | locus YNL207W, strain RIO2, active compounds read low 0.967 | locus YNL222W, strain SSU72, active compounds read low 0.976 | locus YNL307C, strain MCK1 (second series), active compounds read low 1 | locus YOL078W, strain AVO1, active compounds read low 0.978 | locus YOL136C, strain PFK27, active compounds read low 0.982 | locus YOR061W, strain CKA2, active compounds read low 0.98 | locus YOR119C, strain RIO1, active compounds read low 1.05 | locus YOR231W, strain MKK1, active compounds read low 1.08 | locus YOR329C, strain SCD5, active compounds read low 0.986 | locus YPL031C, strain PHO85, active compounds read low 0.959 | locus YPL153C, strain RAD53, active compounds read low 0.975 | locus YPL204W, strain HRR25, active compounds read low 0.966 | locus YPL209C, strain IPL1, active compounds read low 0.971 | locus YPL256C, strain CLN2, active compounds read low 0.996 | locus YPR025C, strain CCL1, active compounds read low 0.991 | locus YPR106W, strain ISR1, active compounds read low 0.952 | locus YPR111W, strain DBF20, active compounds read low 0.964 | strain NNK1, active compounds read low 0.972 | strain TSCII, active compounds read low 0.981

Oc1ccc2c3c1O[C@H]1[C@@H](O)CC[C@@]4(O)C(C2)N(CC2CCC2)CCC314 (stereo partly drawn)
inactive: [1] 1.01 | [2] 0.998 | [3] 1.01 | [4] 1.01 | [5] 1 | [6] 1 | locus YMR307W, strain GAS1, active compounds read low 0.998 | locus YNL128W, strain TEP1, active compounds read low 0.995 | [7] 1.01 | [8] 1.01 | [9] 1.03 | [10] 1.02 | [11] 1.01 | [12] 0.984 | [13] 1
